# Experimental data taken from PubChem BioAssay AID504708 (Sanford-Burnham Center for Chemical Genomics, 2011).
# Some of the results follow. A number with no mark means an inactive call. Calls of active or inactive are those of the source.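 The calls were made as follows: active = inhibition at or below a set negative limit, negative inhibition meaning the enzyme was activated; inactive = the rest.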
# Target: Hexokinase HKDC1 (Homo sapiens) (UniProt Q2TB90)
# Assay: HKDC1 hexokinase activators, confirmation, biochemical, single concentration (AID 504708)
# Details: recombinant HKDC1, G6PDH/diaphorase resazurin fluorescence; at 20 µM; stronger effect = lower value
# Sequence of Hexokinase HKDC1 (Homo sapiens) (Q2TB90 whole entry, looked up): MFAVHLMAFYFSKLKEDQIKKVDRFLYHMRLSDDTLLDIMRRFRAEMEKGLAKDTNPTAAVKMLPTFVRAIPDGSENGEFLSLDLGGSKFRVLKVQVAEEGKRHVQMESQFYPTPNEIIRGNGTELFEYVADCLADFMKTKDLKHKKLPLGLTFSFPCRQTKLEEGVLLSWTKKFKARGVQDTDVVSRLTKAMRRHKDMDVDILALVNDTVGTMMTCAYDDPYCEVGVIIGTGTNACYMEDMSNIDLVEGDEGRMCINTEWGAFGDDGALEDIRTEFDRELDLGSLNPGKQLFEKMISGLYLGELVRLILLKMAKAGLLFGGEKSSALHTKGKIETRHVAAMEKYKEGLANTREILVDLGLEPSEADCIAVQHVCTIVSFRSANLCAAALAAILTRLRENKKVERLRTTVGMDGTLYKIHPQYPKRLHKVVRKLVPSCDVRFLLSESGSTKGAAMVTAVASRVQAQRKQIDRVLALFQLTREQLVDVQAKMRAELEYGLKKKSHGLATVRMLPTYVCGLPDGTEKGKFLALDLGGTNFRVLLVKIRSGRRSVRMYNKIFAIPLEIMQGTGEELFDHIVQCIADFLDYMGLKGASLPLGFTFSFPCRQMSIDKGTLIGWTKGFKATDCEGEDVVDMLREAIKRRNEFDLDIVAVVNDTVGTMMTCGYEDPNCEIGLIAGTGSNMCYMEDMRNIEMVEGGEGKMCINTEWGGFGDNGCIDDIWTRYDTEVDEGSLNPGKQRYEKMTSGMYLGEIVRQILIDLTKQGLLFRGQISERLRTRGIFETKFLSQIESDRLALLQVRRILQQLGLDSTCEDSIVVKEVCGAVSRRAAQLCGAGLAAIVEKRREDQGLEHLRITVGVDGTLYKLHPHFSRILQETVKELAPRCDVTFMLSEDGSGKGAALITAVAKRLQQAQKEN
row,SMILES,inhibition
1,CC(=O)N(C1=C(Cl)C(=O)c2ccccc2C1=O)c1ccc(C(=O)O)cc1,64.4%
2,Cc1cc(C2=NNC(=Nc3ccc(S(=O)(=O)N4CCOCC4)cc3)SC2)c(C)n1CC1CCCO1 (centres undefined),-55.8% (active)
3,Cc1ccc2oc(=O)c3cnn(CC(=O)N4CCCCCC4)c3c2c1,-63.5% (active)
4,COc1ccc(N(CC(=O)N/N=C/c2cccc3c2OCCO3)S(=O)(=O)c2ccc(NC(C)=O)cc2)cc1,19.1%
5,CCC(=C/c1sc2ccc3ccccc3c2[n+]1C)/C=C1\Sc2ccc3ccccc3c2N1C,24.1%
6,O=c1ccc2c(-c3ccccc3S(=O)(=O)O)c3ccc(O)c(O)c3oc-2c1O,14.4%
7,O=C(c1cccnc1)N(c1cc2sc(=O)oc2c2ccccc12)S(=O)(=O)c1ccccc1,-5%
8,CCc1ccc2c(c1)C1(NN=C(c3ccccc3)S1)C(=O)N2 (centres undefined),-13.6%
9,COCCNC(=O)Nc1ccc2nc(-c3ccco3)c(-c3ccco3)nc2c1,-20.8%
10,COc1ccc(NC(=O)CSc2ccc(-c3ccco3)nn2)c(OC)c1,70.8%
11,CC(=O)/C(=N\Nc1ccc(Cl)cc1Cl)Sc1cccc2cccnc12,-44.8% (active)
12,O=c1[nH]c2ccccc2n2c(-c3ccccc3)nnc12,58.5%
13,Clc1cccc(N=C2NN=C(c3ccc4c(c3)OCCO4)CS2)c1,-99.6% (active)
14,O=S(=O)(Nc1ccc(O)c2ccccc12)c1ccc(OC(F)(F)F)cc1,19.8%
15,CCn1cc(C(=O)NCc2ccc3c(c2)OCO3)c2cc(OC)c(OC)cc2c1=O,45.9%
16,CCCc1nc2oc3c(OCC)ncnc3c2c2c1COC(C)(C)C2,14.9%
17,O=C1C(Cl)=C(Oc2ccccc2)C(=O)c2ccccc21,77.7%
18,COc1ccc2c(c1)c(=Cc1ccc(N(C)C)cc1)c1cc(-c3ccccc3)[n+](C)n12,31.2%
19,CC(C)(C)Nc1c(N)c(=O)oc2ccccc12,-27.1%
